# High-throughput results (PubChem)
# KDM5B inhibitor: Primary screen for KDM5B Histone Demethylases FDH-coupled qHTS. Lysine-specific demethylase 5B (Homo sapiens), Q9UGL1. KDM5B demethylase, FDH-coupled NADH fluorescence (FDH is formaldehyde dehydrogenase). Potency, µM (top dose mostly 57.7 µM), usual class: inhibitors. 220,000 compounds, 2.6% hits. AID 1347165, 2019; active means well fitted inhibition curve with a large enough effect; further: nearly all actives have a fitted effect of over 70% in size
# Target sequence (Q9UGL1 whole entry, looked up): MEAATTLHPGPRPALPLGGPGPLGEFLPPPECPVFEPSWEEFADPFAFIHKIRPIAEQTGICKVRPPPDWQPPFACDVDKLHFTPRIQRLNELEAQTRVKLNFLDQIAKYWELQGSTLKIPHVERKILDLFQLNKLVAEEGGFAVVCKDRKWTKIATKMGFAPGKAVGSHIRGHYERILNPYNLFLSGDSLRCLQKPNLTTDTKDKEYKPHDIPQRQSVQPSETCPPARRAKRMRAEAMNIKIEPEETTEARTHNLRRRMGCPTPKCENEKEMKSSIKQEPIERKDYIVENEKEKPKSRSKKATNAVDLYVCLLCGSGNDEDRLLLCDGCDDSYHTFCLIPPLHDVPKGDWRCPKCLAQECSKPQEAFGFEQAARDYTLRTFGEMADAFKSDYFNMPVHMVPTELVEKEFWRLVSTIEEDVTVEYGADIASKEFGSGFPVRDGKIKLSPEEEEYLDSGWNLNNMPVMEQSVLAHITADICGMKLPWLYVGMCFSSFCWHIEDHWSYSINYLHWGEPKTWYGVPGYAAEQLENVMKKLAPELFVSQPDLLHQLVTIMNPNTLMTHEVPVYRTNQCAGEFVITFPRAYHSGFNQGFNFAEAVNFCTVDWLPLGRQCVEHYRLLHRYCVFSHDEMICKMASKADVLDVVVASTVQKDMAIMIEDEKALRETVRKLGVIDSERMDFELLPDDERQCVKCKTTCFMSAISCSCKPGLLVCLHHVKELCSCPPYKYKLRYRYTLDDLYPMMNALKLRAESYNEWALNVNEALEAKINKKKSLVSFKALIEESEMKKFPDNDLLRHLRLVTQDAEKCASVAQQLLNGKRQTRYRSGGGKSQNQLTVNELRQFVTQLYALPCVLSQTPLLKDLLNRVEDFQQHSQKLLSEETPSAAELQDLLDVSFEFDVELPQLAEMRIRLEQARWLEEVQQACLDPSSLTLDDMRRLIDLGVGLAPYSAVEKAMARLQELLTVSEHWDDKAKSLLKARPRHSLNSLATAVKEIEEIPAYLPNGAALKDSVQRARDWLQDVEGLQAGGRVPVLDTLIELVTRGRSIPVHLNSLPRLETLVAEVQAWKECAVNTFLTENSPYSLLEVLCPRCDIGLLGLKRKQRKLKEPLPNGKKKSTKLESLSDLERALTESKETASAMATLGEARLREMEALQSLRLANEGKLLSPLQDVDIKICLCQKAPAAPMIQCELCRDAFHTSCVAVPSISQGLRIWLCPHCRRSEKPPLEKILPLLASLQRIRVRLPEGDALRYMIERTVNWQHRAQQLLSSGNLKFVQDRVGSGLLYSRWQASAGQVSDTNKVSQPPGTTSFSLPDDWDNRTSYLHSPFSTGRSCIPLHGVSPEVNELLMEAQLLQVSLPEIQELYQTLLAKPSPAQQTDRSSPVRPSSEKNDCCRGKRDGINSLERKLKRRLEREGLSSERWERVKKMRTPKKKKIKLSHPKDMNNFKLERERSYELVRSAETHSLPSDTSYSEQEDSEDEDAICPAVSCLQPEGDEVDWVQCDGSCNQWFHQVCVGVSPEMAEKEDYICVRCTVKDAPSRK
#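 Inhibition is measured as reduced NADH fluorescence generation from FDH coupling to formaldehyde release. Truncated KDM5BΔAP at 200 nM final acts on H3K4me3 peptide (12.5 µM in substrate mix) in pH 7.5 HEPES buffer with Tween-20, 30 min, room temperature.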
# A number is an active result; 0 = inactive. This is one part of a sample in which hits are shown more often than they occur.
SMILES,KDM5B inhibitor
COc1ccccc1NC(=O)N1C[C@@H]2C[C@H](C1)c1c(-c3cccs3)ccc(=O)n1C2,0
Cc1ccc(C)c(NC(=O)c2cn(Cc3ccccc3)nn2)c1,0
COc1ccc([C@@H]2CN(S(=O)(=O)N3CCCC3)[C@@H]3C4CCN(CC4)[C@@H]32)cc1,0
O=C(c1ccc(F)cc1)N1C[C@@H]2C[C@H](C1)c1c(/C=C/c3ccc(Cl)cc3)ccc(=O)n1C2,31.6µM
COc1cc2c(cc1Oc1ccccc1)NC(=O)C21CCN(Cc2cccnc2)CC1,0
O=C1NC2(CCN(Cc3cccnc3)C2)OCc2ccccc21 (stereo unspecified),0
COc1cc2c(cc1Oc1cccc(N(C)C)c1)NC(=O)C21CCN(Cc2ccccc2)CC1,0
O=C(NC[C@H]1C[C@@H]2CCN1C[C@@H]2CN1C[C@@H]2C[C@H](C1)c1cccc(=O)n1C2)c1ccccc1,0
O=C1NC2(CN(Cc3ccccn3)C2)Oc2ccccc21,0
Cc1ccc(NC(=O)CN2C(=O)CN=C(c3ccc(F)cc3)c3c2sc(C)c3C)cc1,0
COc1cc2c(cc1Oc1cccc(N(C)C)c1)NC(=O)C21CCN(c2ncc(F)cn2)CC1,31.6µM
O=C(COC(=O)CCc1nc2ccccc2s1)Nc1ccc(Cl)cc1C(=O)c1ccccc1,0
Clc1ccc(COc2cccc(CNC3CN4CCC3CC4)c2)c(Cl)c1 (stereo unspecified),0
O=c1c(-c2cccs2)ccc2n1C[C@H]1C[C@@H]2CN(Cc2cc3ccccc3o2)C1,31.6µM
Cc1nc(-c2ccccc2)cc([C@H]2CN3CC[C@H]2C[C@@H]3CNC(=O)c2cccs2)n1,0
N#Cc1ccc(NC(=O)CSC2=Nc3ccccc3C3CC=NN23)cc1Cl (stereo unspecified),0
FC(F)(F)CN1C2CCC1CN(c1cncnc1)C2,0
O=C(c1ccc(F)cc1)N1C[C@@H]2C[C@H](C1)c1c(-c3cncnc3)ccc(=O)n1C2,0
COCc1nnc2n1CCC(NC(=O)c1nn(C)c3ccccc13)CC2 (stereo unspecified),28.2µM
CCc1cnc(N2CCC3(CC2)C(=O)Nc2cc(Oc4ccccc4)c(OC)cc23)nc1,31.6µM
O=C1NC2(CCN(Cc3ccccn3)C2)OCc2ccccc21 (stereo unspecified),39.8µM
CN(CC1CCCCC1)C1CCc2ccccc2C1 (stereo unspecified),0
COc1ccc(-n2nc(C)c3c2NC(=O)CSC3c2cccc(O)c2)cc1 (stereo unspecified),0
CCCCn1c(C)c(C(=O)OCC)c2cc(OC)ccc21,0
Cc1nc(-c2cccs2)cc([C@H]2CN3CC[C@H]2C[C@@H]3CNC(=O)c2ccc(N(C)C)cc2)n1,0
SMILES,KDM5B inhibitor
COc1ccc(-c2cc([C@H]3CN4CC[C@H]3C[C@@H]4CNC(=O)N3CCOCC3)nc(C)n2)cc1OC,22.4µM
O=C(Nc1ccc(=O)n2c1[C@@H]1C[C@@H](CN(S(=O)(=O)c3ccccc3)C1)C2)c1ccccc1,0
COc1cc2c(cc1OC1CCCC1)NC(=O)C21CCN(C(=O)Cc2ccccc2)CC1,0
COc1ccc2c(c1)C1(CCN(C(=O)C(C)(C)C)C1)C(=O)N2C (stereo unspecified),0
CC(C)N1CCC(NC(=O)c2cn(Cc3ccccc3)c3ccccc23)CC1,0
Cc1ccccc1-c1ccc2n(c1=O)C[C@H]1C[C@@H]2CN(S(=O)(=O)c2ccccc2C#N)C1,0
COc1ccccc1-c1cc([C@H]2CN3CC[C@H]2C[C@@H]3CNC(=O)N2CCOCC2)n(C)n1,0
CC(C)(C)c1ccc(-c2cn(C[C@H]3CC4CCN3C[C@@H]4C(=O)Nc3ccccc3)nn2)cc1 (stereo partly specified),0
COc1ccc2c(c1)c(C(=O)OCC(=O)N(C)C)c(C)n2C1CC1,0
Cc1ccccc1-c1ccc2n(c1=O)C[C@H]1C[C@@H]2CN(C(=O)c2ccc(F)cc2)C1,35.5µM
CCN1C(=O)C(O)(C(F)(F)F)c2cc(C(O)(C(=O)OC)C(F)(F)F)ccc21 (stereo unspecified),0
CCc1cnc(N2CCC3(CC2)C(=O)Nc2cc(OC4CCCC4)c(OC)cc23)nc1,35.5µM
COc1ccc(NC(=O)NC[C@H]2C[C@@H]3CCN2C[C@@H]3CN2CCN(c3ncccn3)CC2)cc1,0
COc1cc2c(cc1Oc1cccc(N(C)C)c1)NC(=O)C21CCN(CC2CC2)CC1,0
Cc1ccccc1-c1ccc2n(c1=O)C[C@H]1C[C@@H]2CN(Cc2cccs2)C1,31.6µM
Cc1nc(N2CC3CC(C2)c2cccc(=O)n2C3)c2c(C)nn(C)c2n1 (stereo unspecified),0
Cc1cccc(OCC(=O)N2[C@H]3CC[C@@H]2c2cnc(-c4ccccc4)nc2C3)c1,0
Cc1nc(-c2ccc(C(F)(F)F)cc2)cc([C@H]2CN3CC[C@H]2C[C@@H]3CNC(=O)c2ccccc2C(=O)O)n1,0
COc1cc2c(cc1OC1CCCC1)NC(=O)C21CCN(Cc2nccn2C)CC1,0
COCCn1c(C)cc(C(=O)NC2CCc3nnc(C)n3CC2)c1C (stereo unspecified),0
COc1cc2c(cc1OC1CCCC1)NC(=O)C21CCN(Cc2ccccc2)CC1,0
Cc1nc(-c2ccc(N(C)C)cc2)cc([C@H]2CN3CC[C@H]2C[C@@H]3CNC(=O)N2CCOCC2)n1,28.2µM
O=C(CSC1c2ccccc2Oc2ccccc21)Nc1ccccc1C(=O)O,0
CC(C)N1CC2CCC(C1)N2Cc1cccs1,0
c1cncc(CNCCN2CCCC2)c1,0
SMILES,KDM5B inhibitor
COc1ccc([C@@H]2CN(C(=O)c3sccc3C)[C@@H]3C4CCN(CC4)[C@@H]32)cc1,0
O=C(NC[C@H]1C[C@@H]2CCN1C[C@@H]2CN1CCN(c2ccc(F)cc2)CC1)Nc1cccc(F)c1,0
O=C(Nc1ccc2n(c1=O)C[C@H]1C[C@@H]2CN(C(=O)c2ccccc2)C1)NC1CCCCC1,35.5µM
O=C(c1cccs1)N1C[C@@H]2C[C@H](C1)c1ccc(C3CCCCC3)c(=O)n1C2,0
COc1ccc([C@@H]2CN(c3nccc(C)n3)[C@@H]3C4CCN(CC4)[C@@H]32)cc1,14.1µM
CN(C)C(=O)Oc1ccc2cc(-c3ccccc3)c(=O)oc2c1,0
Cn1nc(-c2ccc(F)cc2)cc1[C@H]1CN2CC[C@H]1C[C@@H]2CNC(=O)N1CCOCC1,0
C#CCN1CCN(c2cccc(C)c2)CC1,0
COc1cc2c(cc1Oc1ccccc1)NC(=O)C21CCN(CC2CC2)CC1,0
COc1cc2c(cc1OC1CCCC1)NC(=O)C21CCN(c2ncc(C(C)C)cn2)CC1,35.5µM
N#CCC1CN2CCC1C(c1ccccc1)C2 (stereo unspecified),0
Cn1nc(-c2ccc3ccccc3c2)cc1[C@H]1CN2CC[C@H]1C[C@@H]2CNC(=O)N1CCOCC1,0
COc1cc2c(cc1OC1CCCC1)NC(=O)C21CCN(c2ncccn2)CC1,0
FC(F)Oc1ccc(CNCCc2c[nH]c3ccccc23)cc1,0
C[N+](C)(C)CC1CCCCC1=O (stereo unspecified),0
CC(C)(C)c1ccc(OCC(=O)N2CCN(Cc3nc(N)c4ccccc4n3)CC2)cc1,0
COc1cccc(CCNCc2ccc(Br)cc2)c1,0
O=C(O)c1cc(Cl)c(O)c(Cl)c1,0
Cc1noc(-c2ccc(N3CC4CC(C3)c3cccc(=O)n3C4)nc2)n1 (stereo unspecified),22.4µM
C[N+](C)(C)Cc1cccs1,0
O=C(c1ccccc1)N1C[C@@H]2C[C@H](C1)c1ccc(C3CCCCC3)c(=O)n1C2,39.8µM
